Laboratory results as given in the supplement of paper PMC11732987, “Enantioselective OTUD7B fragment discovery through chemoproteomics screening and high-throughput optimisation” (Communications Chemistry, 2025).

Legend:
Experiment in all cases: log2 ratio of Biotin-Ahx-Ub-VS probe labelling (fragment/DMSO); higher = less target engagement (more negative = stronger competition), active = hit call of the paper (q ≤ 0.05, log2 ratio ≤ -1)
Settings in all cases: compound concentration: 200 uM; treatment time: 3 h
OTUD6B = target: T1, OTUD6B (UniProt Q8N6M0)
T1 sequence (whole entry): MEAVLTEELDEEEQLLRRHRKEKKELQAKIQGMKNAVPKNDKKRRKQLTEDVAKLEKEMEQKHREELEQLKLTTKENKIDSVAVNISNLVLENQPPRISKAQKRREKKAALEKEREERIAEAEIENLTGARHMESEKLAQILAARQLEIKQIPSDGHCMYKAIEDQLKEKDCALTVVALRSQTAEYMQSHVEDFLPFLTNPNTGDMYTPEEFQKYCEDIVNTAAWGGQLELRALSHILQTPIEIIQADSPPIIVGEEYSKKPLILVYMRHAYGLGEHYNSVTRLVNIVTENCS
In short: (§1)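 Average log2 ratios of fragment over vehicle were obtained by unpaired t-test from global-median-normalised Spectronaut label-free quantities. Proteins with ≥2 unique peptides were included. HEK293T lysate (495 µg per sample) was treated in triplicate with fragment at 200 µM or vehicle for 3 h, then with Biotin-Ahx-Ub-VS at 0.5 µM final for 1 h, and labelled DUBs were NeutrAvidin-enriched and run by diaPASEF LC-MS/MS.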

OTUD7B = target: T2, OTUD7B (UniProt Q6GQQ9)
T2 sequence (whole entry): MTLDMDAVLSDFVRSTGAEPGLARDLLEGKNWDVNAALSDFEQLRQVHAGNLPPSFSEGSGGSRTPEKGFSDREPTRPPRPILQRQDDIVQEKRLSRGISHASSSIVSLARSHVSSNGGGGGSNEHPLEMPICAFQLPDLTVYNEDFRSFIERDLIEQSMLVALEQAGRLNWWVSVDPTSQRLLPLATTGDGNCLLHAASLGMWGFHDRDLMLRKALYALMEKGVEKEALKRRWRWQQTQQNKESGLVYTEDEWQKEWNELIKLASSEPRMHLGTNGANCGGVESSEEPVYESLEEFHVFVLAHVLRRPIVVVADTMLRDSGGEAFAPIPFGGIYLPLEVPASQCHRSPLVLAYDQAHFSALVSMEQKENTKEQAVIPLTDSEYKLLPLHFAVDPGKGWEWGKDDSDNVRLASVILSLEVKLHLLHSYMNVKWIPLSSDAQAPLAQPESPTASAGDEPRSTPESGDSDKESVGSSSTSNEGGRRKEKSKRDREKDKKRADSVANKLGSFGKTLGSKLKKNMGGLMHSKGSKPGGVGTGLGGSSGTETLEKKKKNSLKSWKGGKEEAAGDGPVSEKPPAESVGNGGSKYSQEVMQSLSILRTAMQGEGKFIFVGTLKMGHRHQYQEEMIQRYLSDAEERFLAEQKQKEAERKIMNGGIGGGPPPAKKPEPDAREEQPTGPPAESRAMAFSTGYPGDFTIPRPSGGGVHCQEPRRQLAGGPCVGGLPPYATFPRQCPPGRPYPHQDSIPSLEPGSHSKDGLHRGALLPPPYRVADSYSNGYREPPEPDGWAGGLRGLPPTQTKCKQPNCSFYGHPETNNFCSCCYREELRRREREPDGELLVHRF
In short: as §1

PRPF8 = PRPF8 (UniProt Q6P2Q9)
In short: as §1

PSMD7 = target: T3, PSMD7 (UniProt P51665)
T3 sequence (whole entry): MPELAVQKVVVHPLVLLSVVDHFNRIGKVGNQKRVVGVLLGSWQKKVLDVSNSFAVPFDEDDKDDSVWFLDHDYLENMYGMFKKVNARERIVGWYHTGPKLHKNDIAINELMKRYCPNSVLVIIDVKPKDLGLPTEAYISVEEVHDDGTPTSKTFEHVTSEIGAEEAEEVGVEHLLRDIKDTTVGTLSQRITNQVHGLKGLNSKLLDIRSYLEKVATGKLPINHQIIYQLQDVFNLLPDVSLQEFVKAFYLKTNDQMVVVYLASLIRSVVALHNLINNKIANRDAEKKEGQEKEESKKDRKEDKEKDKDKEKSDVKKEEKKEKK
In short: as §1

UCHL1 = UCHL1 (UniProt P09936)
In short: as §1

UCHL3 = target: T4, UCHL3 (UniProt P15374)
T4 sequence (whole entry): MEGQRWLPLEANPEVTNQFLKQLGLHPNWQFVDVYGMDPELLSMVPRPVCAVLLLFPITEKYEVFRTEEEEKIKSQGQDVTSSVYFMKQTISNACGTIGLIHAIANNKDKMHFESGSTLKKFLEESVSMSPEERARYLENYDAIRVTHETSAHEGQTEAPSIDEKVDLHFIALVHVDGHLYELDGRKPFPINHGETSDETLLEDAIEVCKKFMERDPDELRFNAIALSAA
In short: as §1

UCHL5 = target: T5, UCHL5 (UniProt Q9Y5K5)
T5 sequence (whole entry): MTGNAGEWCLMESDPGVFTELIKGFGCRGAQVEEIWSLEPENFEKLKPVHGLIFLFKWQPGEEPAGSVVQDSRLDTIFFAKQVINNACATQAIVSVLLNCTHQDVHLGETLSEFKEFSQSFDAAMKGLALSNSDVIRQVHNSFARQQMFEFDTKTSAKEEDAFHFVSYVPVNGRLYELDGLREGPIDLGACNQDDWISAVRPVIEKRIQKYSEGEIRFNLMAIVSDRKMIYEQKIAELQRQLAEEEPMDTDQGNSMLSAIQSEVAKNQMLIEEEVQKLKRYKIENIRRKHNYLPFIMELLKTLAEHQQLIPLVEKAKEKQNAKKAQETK
In short: as §1

USP10 = USP10 (UniProt Q14694)
In short: as §1

USP15 = target: T6, USP15 (UniProt Q9Y4E8)
T6 sequence (whole entry): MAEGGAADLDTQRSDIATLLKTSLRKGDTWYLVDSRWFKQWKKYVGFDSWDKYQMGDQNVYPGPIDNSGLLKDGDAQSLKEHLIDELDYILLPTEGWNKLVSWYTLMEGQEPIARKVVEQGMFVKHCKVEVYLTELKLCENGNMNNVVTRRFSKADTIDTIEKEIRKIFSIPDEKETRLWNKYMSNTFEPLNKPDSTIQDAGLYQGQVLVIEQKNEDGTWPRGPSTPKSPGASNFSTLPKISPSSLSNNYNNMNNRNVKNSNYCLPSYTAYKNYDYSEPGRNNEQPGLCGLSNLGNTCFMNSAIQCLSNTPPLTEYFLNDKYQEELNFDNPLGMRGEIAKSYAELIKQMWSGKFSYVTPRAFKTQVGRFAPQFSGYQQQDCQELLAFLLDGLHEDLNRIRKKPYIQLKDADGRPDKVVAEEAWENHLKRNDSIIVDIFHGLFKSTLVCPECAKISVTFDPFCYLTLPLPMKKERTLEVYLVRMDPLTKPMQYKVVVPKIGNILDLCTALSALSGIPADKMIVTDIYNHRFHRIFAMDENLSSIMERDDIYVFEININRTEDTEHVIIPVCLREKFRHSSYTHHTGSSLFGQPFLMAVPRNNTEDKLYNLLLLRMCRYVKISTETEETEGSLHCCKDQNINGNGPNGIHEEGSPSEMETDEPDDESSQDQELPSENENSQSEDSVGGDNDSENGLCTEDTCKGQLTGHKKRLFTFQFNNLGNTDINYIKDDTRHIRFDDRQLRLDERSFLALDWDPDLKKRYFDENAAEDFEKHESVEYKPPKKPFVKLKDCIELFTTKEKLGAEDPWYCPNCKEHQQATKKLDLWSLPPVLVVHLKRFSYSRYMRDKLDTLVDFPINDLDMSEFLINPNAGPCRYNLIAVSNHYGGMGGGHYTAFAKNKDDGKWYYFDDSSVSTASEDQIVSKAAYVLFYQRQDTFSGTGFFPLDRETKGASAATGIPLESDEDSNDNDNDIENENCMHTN
In short: as §1

Measured: log2 ratio of Biotin-Ahx-Ub-VS probe labelling

USP10, sequence (Q14694 whole entry): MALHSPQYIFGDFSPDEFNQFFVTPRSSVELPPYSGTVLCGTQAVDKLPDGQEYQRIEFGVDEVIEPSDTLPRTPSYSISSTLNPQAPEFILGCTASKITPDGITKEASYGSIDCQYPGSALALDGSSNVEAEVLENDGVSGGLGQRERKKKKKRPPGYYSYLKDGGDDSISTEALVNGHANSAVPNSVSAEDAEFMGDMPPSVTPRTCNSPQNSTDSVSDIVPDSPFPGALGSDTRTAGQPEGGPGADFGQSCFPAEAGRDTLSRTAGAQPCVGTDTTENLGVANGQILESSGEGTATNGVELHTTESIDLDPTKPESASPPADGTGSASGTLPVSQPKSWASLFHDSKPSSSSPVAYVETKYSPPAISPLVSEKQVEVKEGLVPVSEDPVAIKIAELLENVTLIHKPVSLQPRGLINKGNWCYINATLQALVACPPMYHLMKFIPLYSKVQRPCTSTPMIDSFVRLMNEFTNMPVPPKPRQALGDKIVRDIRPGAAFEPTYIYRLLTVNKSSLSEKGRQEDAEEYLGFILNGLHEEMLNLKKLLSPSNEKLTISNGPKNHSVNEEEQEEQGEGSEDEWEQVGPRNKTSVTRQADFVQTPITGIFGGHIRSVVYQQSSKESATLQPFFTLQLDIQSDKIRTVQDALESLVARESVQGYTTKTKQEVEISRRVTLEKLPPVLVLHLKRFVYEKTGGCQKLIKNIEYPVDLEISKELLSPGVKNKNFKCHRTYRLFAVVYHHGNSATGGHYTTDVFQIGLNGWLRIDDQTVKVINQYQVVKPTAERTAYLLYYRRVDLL
UCHL1, sequence (P09936 whole entry, looked up): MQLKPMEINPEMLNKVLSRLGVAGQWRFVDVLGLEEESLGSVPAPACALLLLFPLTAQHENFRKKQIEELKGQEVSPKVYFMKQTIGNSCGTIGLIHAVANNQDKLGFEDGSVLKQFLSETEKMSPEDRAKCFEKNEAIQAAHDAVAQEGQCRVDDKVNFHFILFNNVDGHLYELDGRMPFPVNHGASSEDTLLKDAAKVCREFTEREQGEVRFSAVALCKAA

O=C(CCl)N1CCC(c2noc3cc(F)ccc23)CC1
inactive: OTUD6B -0.0328 | OTUD7B -0.608 | PRPF8 -0.0836 | PSMD7 -0.139 | UCHL1 -0.799 | UCHL3 0.208 | UCHL5 -0.186 | USP10 -0.264 | USP15 -0.468
